Assay outcomes as filed in PubChem.
Compounds with a hit are over-represented: about 27% of the library has one in this group of screens.
CYP2C19 activ: increases human CYP2C19 enzyme activity. P33261. recombinant CYP2C19, luciferin-H EGE luminescence; hits give high values; 0 = fully inhibited enzyme, 1 = untreated enzyme. activation factor at 5 µM. 96,000 tested, under 10 active;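 active = activation factor of at least 2 at 5 µM in the primary screen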
CYP2C9 act: activators of human CYP2C9. activation factor at 5 µM. recombinant CYP2C9, luciferin-H conversion, luminescence; hits give high values; factor 1 = untreated enzyme, 0 = blocked. 1.4% of 96,000 active. AID 1024;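 active = activation factor of 2 or more for CYP2C9 at a 5 µM dose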
CYP2C9 inhib: human CYP2C9 inhibition. P11712. CYP2C9 Supersomes, luciferin-H conversion, luminescence. inhibition, % at 5 µM. 20% of 96,000 active. AID 777;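 active = blocking of liver enzyme CYP2C9 beyond about 50% at 5 µM, limit read from the data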
Cav3 T inh: inhibitors of human Cav3.2 T-type calcium channel. Cav3.2-expressing cells, Fluo-4 calcium fluorescence FDSS; hits give low values. B-score at 10 µM. 4% of 100,000 active. AID 449739;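 active = single-dose well whose peak fluorescence ratio is a statistical outlier from its plate by either plate-standardised score or position-corrected B-score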
CYP2C19 inhib: inhibitors of human CYP2C19; inhibition, % at 5 µM; CYP2C19 Supersomes, luciferin-H EGE luminescence, 30 min; 21% of 96,000 active; AID 778;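 active = CYP2C19 inhibition above a set limit at 5 µM in the primary screen, cut at about 50% in these data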
PTK2B oligo ant: Pyk2 (human) oligomerization antagonism | AID 1347419 | z-score (the deposit names both 25 µM and 10 µM) | 0.83% of 99,000 active | Q14289 | Q293 cells, Pyk2 FERM NanoBiT luminescence; hits give low values;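 active = Z-score of -3 or lower, scaled per plate to the spread of control and sample wells; inactive = z-score above -3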;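 also: negative z-score means lost luminescence so less FERM oligomerization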
Hits are given with their value; – = inactive; · = no result shown.

SMILES	CYP2C19 activ	CYP2C9 act	CYP2C9 inhib	Cav3 T inh	CYP2C19 inhib	PTK2B oligo ant
c1ccc(-c2cc(N3CCCCC3)ncn2)cc1	–	–	–	–	87	–
Cc1nc2nc3c(cn2n1)C(=O)CCC3	–	–	–	·	–	–
CCOc1ccc(CCNC(=O)CN(C)S(=O)(=O)c2cccc3nsnc23)cc1OCC	–	–	–	–	–	–
Cc1cc(C)c(OCCCCCNCCO)c(C)c1	–	–	87	–	–	–
COc1ccccc1N1CCN(CCC(=O)Nc2ccc3c(c2)OCO3)CC1	–	–	64.7	–	54.4	–
O=c1oc(-c2cccs2)nc2sc3c(c12)CCCC3	–	–	63.5	–	–	–
O=C1CC(O)(C(F)F)Oc2ccc3ccccc3c21 (stereo not drawn)	–	–	60	·	85	–
O=C(COc1ncnc2ccccc12)N1CCN(S(=O)(=O)c2ccc(Cl)cc2)CC1	–	–	–	–	–	–
COc1ccc(OC)c(C2C(C(=O)Nc3cccnc3)=C(C)NC3=C2C(=O)CCC3)c1 (stereo not drawn)	–	–	98	–	56	–
c1ccc2c(-c3nnc(SCc4cn5ccccc5n4)o3)c[nH]c2c1	–	–	60.7	–	66.7	–
CCOCCCNC(=O)C1CCN(S(=O)(=O)N2CC(C)CC(C)C2)CC1 (stereo not drawn)	–	–	–	–	–	–
N#Cc1nc(-c2cccc(Cl)c2)oc1NCc1cccnc1	–	–	94.0	–	95.1	–
COc1cc2nc(SCc3ccc(C(F)(F)F)cc3)n(Cc3cccs3)c(=N)c2cc1OC	–	–	–	–	–	–
CCOC(=O)c1c(NC(=O)c2ccco2)n(C2CCCCC2)c2nc3ccccc3nc12	–	–	55	–	–	–
Nn1c(-c2ccccn2)nnc1-c1ccccn1	–	–	–	–	–	–
COCCN(C(=O)CCCC(=O)Nc1ccccn1)C(C(=O)NC1CCCC1)c1ccc(C)cc1 (stereo not drawn)	–	–	–	–	–	–
Cc1ccc2nc3c(cc(C(=O)NCCCn4ccnc4)n3C)c(=O)n2c1	–	–	90	–	89	–
CSc1nc2ccc(S(=O)(=O)N3CCCCC3)cc2s1	–	–	–	–	–	–
Cc1ccc(-c2n[nH]c(=O)c3ccccc23)cc1N	–	–	–	–	68	–
Cc1ccc(C(=O)CSc2n[nH]c(-c3ccco3)n2)cc1C	–	–	–	–	–	–
CSc1ccccc1-n1nnnc1SCC(=O)Nc1cc(C)ccc1C	–	3.1	–	–	–	–
COC(=O)C1CCN(C(=O)c2ccccc2Oc2ccccc2)CC1	–	–	55	–	79	–
N#Cc1ccc(CSc2nnc(-c3ccccc3)n2Cc2ccco2)cc1	–	–	–	–	–	–
Cc1ccc2nc(SCc3nnc(-c4cccs4)o3)[nH]c2c1	–	–	51	–	–	–
COc1ccc(CNc2nc3c(c(=O)n(Cc4ccc(F)cc4)c(=O)n3C)n2C)cc1	–	–	81	·	91	–
SMILES	CYP2C19 activ	CYP2C9 act	CYP2C9 inhib	Cav3 T inh	CYP2C19 inhib	PTK2B oligo ant
CCC(C(=O)NCc1ccco1)N(C(=O)CNS(=O)(=O)c1ccccc1)C1CCCCC1 (stereo not drawn)	–	–	–	–	71	–
COCc1cc(C)n(CC(=O)N/N=C/c2ccc(-c3ccc(Cl)c(C(=O)O)c3)o2)c(=O)c1C#N	·	·	·	·	·	–
CCOC(=O)c1cnc2c(C#N)c(C)nn2c1-c1ccccc1	–	–	–	–	95	·
O=c1c2cc(-c3ccccc3)sc2ncn1/N=C/c1ccco1	–	–	–	–	–	–
Cc1cc(C(=O)N2CCC(Cc3ccccc3)CC2)ccc1[N+](=O)[O-]	–	–	–	–	78	–
CN(C)CCCNc1cn[nH]c(=O)c1Cl	–	–	–	–	–	–
Cc1cc(C)c(C)c(OCC(=O)N2CCCCCC2)c1	–	–	–	–	–	–
O=C(Nc1nnc(Cc2ccc(Cl)cc2)s1)c1ccco1	–	–	63	–	–	–
CCc1ccccc1NC(=O)CSc1nc2n[nH]c(C)c2c(=N)n1-c1cccc(OC)c1	·	·	·	–	·	–
CCOc1ccc(OC(=O)NC(c2ccccc2)C(Cl)(Cl)Cl)cc1 (stereo not drawn)	·	·	·	-3.5	·	–
COc1ccc(Cl)cc1NC(=O)NC1CCCCC1	–	–	–	–	–	–
Cc1cc(N=Cc2c(O)n(-c3ccc4c(c3)OCO4)c(=O)c3ccccc23)ccn1	–	–	60	–	55	–
COc1ccc(OC)c(NC(=O)CSC2=C(C#N)C(c3ccco3)C3=C(CCCC3=O)N2)c1 (stereo not drawn)	–	–	86	–	84	–
O=C(CSc1nnc(-c2cccnc2)o1)Nc1ccccn1	–	–	–	–	–	–
COc1ccc(-c2cc(C(F)(F)F)n3nc(C(=O)NCCCn4ccnc4)cc3n2)cc1	–	–	98	–	83	–
CCNc1nc(NC(C)(C)C)nc(N(C#N)CC)n1	–	–	–	–	–	–
CCN(CCNS(=O)(=O)c1ccc2[nH]c(=O)sc2c1)c1ccccc1	–	–	–	–	99.6	·
Cc1ccccc1-c1nnc(SCCOc2ccc3c(C)cc(=O)oc3c2)o1	–	–	–	–	–	–
O=C(CSc1ncccn1)Nc1ccccc1	–	–	–	–	–	–
C=C1CCN([C@H](C(=O)NCc2ccccc2)C(C)C)S(=O)(=O)c2ccccc21	·	·	·	–	·	·
C[C@]1(C(=O)O)C=C[C@@H](Cc2ccccc2)N1C(=O)c1ccccc1	·	·	·	–	·	·
CCc1ccc(-c2ccc(C(=O)C(F)(F)F)[nH]2)cc1	–	–	–	–	–	–
Cc1cccc(C)c1NC(=O)C(NC=O)c1ccc(N(C)C)cc1 (stereo not drawn)	–	–	60	–	64	–
Cc1[nH]c2ccccc2c1/C=N/n1cnnc1	–	–	–	–	–	–
CCOC(=O)NCc1ccc(S(=O)(=O)Nc2ccccc2C)cc1	–	–	–	–	69	–
SMILES	CYP2C19 activ	CYP2C9 act	CYP2C9 inhib	Cav3 T inh	CYP2C19 inhib	PTK2B oligo ant
CC(Oc1ccccc1)C(=O)Nc1nc2c(s1)C(=O)CC(C)(C)C2 (stereo not drawn)	–	–	61	–	57	–
Cc1cc2ccccc2n1CCNC(=O)c1ccc(S(=O)(=O)N2CCCCC2)cc1	–	–	90.1	–	–	·
COc1c(S(=O)(=O)N2CCCCC2)ccc2c(S(=O)(=O)N3CCCCC3)cccc12	·	·	·	·	·	-3.47
O=C(c1cc2c(ccc3ccccc32)o1)N1CCN(c2ncc(C(F)(F)F)cc2Cl)CC1	–	–	–	–	–	–
Cc1cccc(C)c1OCC(=O)Nn1c(C)nc2ccccc2c1=O	–	–	64	–	–	–
COc1ccccc1CN(C)C(=O)c1ccc2c(c1)NC(=O)CS2	–	–	–	–	92.7	–
COc1ccccc1N1CCN(C(=O)c2cc(-c3ccc(Cl)cc3)on2)CC1	–	–	–	–	–	–
CCCc1nnc(SCC(=O)N2CCCCC2)n1CCCOC	–	–	–	–	–	–
